# Laboratory results as given in ChEMBL document CHEMBL5606460, “ASAP - DENV-2 NS2B-NS3 protease fluorescence single point” (2024).
# In all, about 2,000 compounds went through this assay and about 110 (5.5%) showed an effect of 50% or more. This is one part of a sample in which strong results are shown more often than they occur.
# Target: Genome polyprotein (dengue virus type 2) (UniProt P29990)
# [1] = Thailand/16681/1984, Concentration 25.0 uM, Number of replicates 1.0
smiles,measurement,setting,value
NCc1cccc(NC(=O)[C@@H](NC(=O)OCc2ccccc2)c2ccc(F)c(F)c2)c1,inhibition,"Thailand/16681/1984, Concentration 49.5 uM, Number of replicates 2.0, Standard deviation 1.4013065114851189 %",-6.54%
same,inhibition,"Thailand/16681/1984, Concentration 99.01 uM, Number of replicates 2.0, Standard deviation 2.1722806038563465 %",-6.15%
same,inhibition,"Thailand/16681/1984, Concentration 198.0 uM, Number of replicates 2.0, Standard deviation 2.359590386651735 %",-2.47%
NCc1cccc(NC(=O)[C@@H](NC(=O)OCc2ccccc2)c2ccc(F)cc2)c1,inhibition,"Thailand/16681/1984, Concentration 49.5 uM, Number of replicates 2.0, Standard deviation 2.4011437232418986 %",-4.62%
same,inhibition,"Thailand/16681/1984, Concentration 99.01 uM, Number of replicates 2.0, Standard deviation 1.9050608177527883 %",-3.96%
same,inhibition,"Thailand/16681/1984, Concentration 198.0 uM, Number of replicates 2.0, Standard deviation 2.2061626239616485 %",-3.52%
NCc1cccc(NC(=O)[C@@H](NC(=O)OCc2ccccc2)c2ccc(OCc3ccccc3)cc2)c1,inhibition,"Thailand/16681/1984, Concentration 49.5 uM, Number of replicates 2.0, Standard deviation 0.05193031216203084 %",99.8%
same,inhibition,"Thailand/16681/1984, Concentration 99.01 uM, Number of replicates 2.0, Standard deviation 0.07343936624368645 %",99.8%
same,inhibition,"Thailand/16681/1984, Concentration 198.0 uM, Number of replicates 2.0, Standard deviation 0.025182910572653226 %",99.6%
CCCCCC(=O)N[C@H](C(=O)NCc1ccc(N)nc1)c1ccc(OCc2ccccc2)cc1,inhibition,"Thailand/16681/1984, Concentration 49.5 uM, Number of replicates 2.0, Standard deviation 0.5514996049599625 %",-5.35%
same,inhibition,"Thailand/16681/1984, Concentration 99.01 uM, Number of replicates 2.0, Standard deviation 6.42872691267386 %",2.25%
same,inhibition,"Thailand/16681/1984, Concentration 198.0 uM, Number of replicates 2.0, Standard deviation 0.7744386054656718 %",-1.4%
NCc1cccc(NC(=O)[C@@H](NC(=O)OCc2ccccc2)c2ccccc2)c1,inhibition,"Thailand/16681/1984, Concentration 49.5 uM, Number of replicates 2.0, Standard deviation 1.0300513707602847 %",0.869%
same,inhibition,"Thailand/16681/1984, Concentration 99.01 uM, Number of replicates 2.0, Standard deviation 0.7240873671299501 %",0.819%
same,inhibition,"Thailand/16681/1984, Concentration 198.0 uM, Number of replicates 2.0, Standard deviation 0.6193503939215136 %",0.644%
CCCCCC(=O)N[C@H](C(=O)NCc1ccc(NC(=N)N)cc1)c1ccc(OCc2ccccc2)cc1,inhibition,"Thailand/16681/1984, Concentration 49.5 uM, Number of replicates 2.0, Standard deviation 0.35669280924008506 %",0.374%
same,inhibition,"Thailand/16681/1984, Concentration 99.01 uM, Number of replicates 2.0, Standard deviation 0.1951319007042223 %",2.1%
same,inhibition,"Thailand/16681/1984, Concentration 198.0 uM, Number of replicates 2.0, Standard deviation 2.320076788942105 %",11.9%
CCCCCC(=O)N[C@H](C(=O)NCc1cccc(CN)c1)c1ccc(OCc2ccccc2)cc1,inhibition,"Thailand/16681/1984, Concentration 49.5 uM, Number of replicates 2.0, Standard deviation 0.6286197397778024 %",-3.44%
same,inhibition,"Thailand/16681/1984, Concentration 99.01 uM, Number of replicates 2.0, Standard deviation 10.030102962525104 %",65.8%
same,inhibition,"Thailand/16681/1984, Concentration 198.0 uM, Number of replicates 2.0, Standard deviation 0.2962336766184579 %",98.7%
O=Cc1ccc(N2CCC(C(=O)N3CCC(=C4c5ccc(Cl)cc5CCc5cccnc54)CC3)CC2)cc1,inhibition,[1],-7.77%
Cc1cc(CO)c2cccc(Cc3cccc(C(=O)N4CC[C@@H](O)C4)c3)c2n1,inhibition,"Thailand/16681/1984, Concentration 49.95 uM, Number of replicates 2.0, Standard deviation 0.8940031033980441 %",-6.42%
same,inhibition,"Thailand/16681/1984, Concentration 99.9 uM, Number of replicates 2.0, Standard deviation 1.7851314545528572 %",-4.22%
Cc1cc(NC(=O)c2[nH]c([C@H]3CCCNC3)nc2C)n[nH]1,inhibition,"Thailand/16681/1984, Concentration 49.5 uM, Number of replicates 2.0, Standard deviation 0.1819338679741269 %",-0.694%
same,inhibition,"Thailand/16681/1984, Concentration 99.01 uM, Number of replicates 2.0, Standard deviation 0.4335851561467917 %",-1.03%
same,inhibition,"Thailand/16681/1984, Concentration 198.0 uM, Number of replicates 2.0, Standard deviation 0.7148425402027826 %",-1.18%
O=Cc1ccc(N2CCC(C(=O)Nc3nnc(Cl)cc3Br)CC2)cc1,inhibition,[1],33%
Cc1cc(CO)c2cccc(Cc3cccc(NC(=O)c4cccc(Cn5cncn5)c4)c3)c2n1,inhibition,"Thailand/16681/1984, Concentration 49.95 uM, Number of replicates 2.0, Standard deviation 0.03445572300723204 %",-2.36%
same,inhibition,"Thailand/16681/1984, Concentration 99.9 uM, Number of replicates 2.0, Standard deviation 1.2505418184916173 %",1.37%
O=Cc1ccc(N2CCC(C(=O)NCC(=O)c3ccccc3F)CC2)cc1,inhibition,[1],12.6%
O=Cc1ccc(N2CCC(C(=O)N[C@@H]3CCCN(Cc4ccccc4)C3)CC2)cc1,inhibition,[1],13.3%
CSCC[C@H](NC(=O)OC(C)(C)C)C(=O)N1CCC[C@H]1C(=O)N1CCNCC1,inhibition,"Thailand/16681/1984, Concentration 49.5 uM, Number of replicates 2.0, Standard deviation 0.18656479510110988 %",-1.01%
same,inhibition,"Thailand/16681/1984, Concentration 99.01 uM, Number of replicates 2.0, Standard deviation 0.6673278690655411 %",-1.03%
same,inhibition,"Thailand/16681/1984, Concentration 198.0 uM, Number of replicates 2.0, Standard deviation 0.6237960118923063 %",-0.61%
CNC(=O)C[C@@H](C)NS(=O)(=O)c1ccc(Oc2ccccc2Cl)cc1,inhibition,"Thailand/16681/1984, Concentration 49.5 uM, Number of replicates 2.0, Standard deviation 1.3030195128486834 %",0.058%
same,inhibition,"Thailand/16681/1984, Concentration 99.01 uM, Number of replicates 2.0, Standard deviation 1.4693139392091605 %",1.01%
same,inhibition,"Thailand/16681/1984, Concentration 198.0 uM, Number of replicates 2.0, Standard deviation 0.5754244321045655 %",1.94%
CCN(Cc1cnn(CC)c1)C(=O)C1CCN(c2ccc(C=O)cc2)CC1,inhibition,[1],12.7%
NCc1cccc(CNC(=O)[C@@H](NC(=O)OCc2ccccc2)c2ccc(OCc3ccccc3)cc2)c1,inhibition,"Thailand/16681/1984, Concentration 49.5 uM, Number of replicates 2.0, Standard deviation 0.05305782465339428 %",100%
same,inhibition,"Thailand/16681/1984, Concentration 99.01 uM, Number of replicates 2.0, Standard deviation 0.03132758391075349 %",99.6%
same,inhibition,"Thailand/16681/1984, Concentration 198.0 uM, Number of replicates 2.0, Standard deviation 0.04155072348555595 %",99.5%
NCc1ccc(NC(=O)[C@@H](NC(=O)OCc2ccccc2)c2ccc(OCc3ccccc3)cc2)cc1,inhibition,"Thailand/16681/1984, Concentration 49.5 uM, Number of replicates 2.0, Standard deviation 0.2921733335266154 %",1.85%
same,inhibition,"Thailand/16681/1984, Concentration 99.01 uM, Number of replicates 2.0, Standard deviation 0.5182536650923871 %",1.48%
same,inhibition,"Thailand/16681/1984, Concentration 198.0 uM, Number of replicates 2.0, Standard deviation 0.5806748336109616 %",1.92%
O=C(N[C@H](C(=O)O)c1ccc(OCc2ccccc2)cc1)OCc1ccccc1,inhibition,"Thailand/16681/1984, Concentration 49.5 uM, Number of replicates 2.0, Standard deviation 1.5755205914644184 %",1.16%
same,inhibition,"Thailand/16681/1984, Concentration 99.01 uM, Number of replicates 2.0, Standard deviation 1.1157080020325059 %",3.53%
same,inhibition,"Thailand/16681/1984, Concentration 198.0 uM, Number of replicates 2.0, Standard deviation 0.14215963415330513 %",10.6%
Cc1cc(CO)c2cccc(CC(=O)NCc3ccc(S(N)(=O)=O)cc3)c2n1,inhibition,"Thailand/16681/1984, Concentration 49.95 uM, Number of replicates 2.0, Standard deviation 1.717051818740604 %",21.3%
same,inhibition,"Thailand/16681/1984, Concentration 99.9 uM, Number of replicates 2.0, Standard deviation 5.294472274247832 %",43.7%
Cc1cc(CO)c2cccc(NC(=O)NCc3ccc(N)cc3)c2n1,inhibition,"Thailand/16681/1984, Concentration 49.95 uM, Number of replicates 2.0, Standard deviation 1.081774899946809 %",4.55%
same,inhibition,"Thailand/16681/1984, Concentration 99.9 uM, Number of replicates 2.0, Standard deviation 2.6483447678271466 %",14.1%
Cc1cc(CO)c2cccc(Cc3cccc(C(=O)N(c4ncccn4)S(=O)(=O)c4ccc(N)cc4)c3)c2n1,inhibition,"Thailand/16681/1984, Concentration 49.95 uM, Number of replicates 2.0, Standard deviation 1.2554851591331873 %",27.5%
same,inhibition,"Thailand/16681/1984, Concentration 99.9 uM, Number of replicates 2.0, Standard deviation 1.7606970720097574 %",55.5%
Cc1cc(CO)c2cccc(Cc3ccccc3C(=O)N(c3ncccn3)S(=O)(=O)c3ccc(N)cc3)c2n1,inhibition,"Thailand/16681/1984, Concentration 49.95 uM, Number of replicates 2.0, Standard deviation 1.284948840815395 %",27.7%
same,inhibition,"Thailand/16681/1984, Concentration 99.9 uM, Number of replicates 2.0, Standard deviation 0.4850893215235289 %",47.5%
Cc1cc(CO)c2cccc(CC(=O)N(c3ncccn3)S(=O)(=O)c3ccc(N)cc3)c2n1,inhibition,"Thailand/16681/1984, Concentration 49.95 uM, Number of replicates 2.0, Standard deviation 0.013152514133703636 %",99.6%
same,inhibition,"Thailand/16681/1984, Concentration 99.9 uM, Number of replicates 2.0, Standard deviation 0.02076996694616858 %",99.4%
Cc1cc(CO)c2cccc(Cc3cccc(C(=O)NCc4ccc(S(N)(=O)=O)cc4)c3)c2n1,inhibition,"Thailand/16681/1984, Concentration 49.95 uM, Number of replicates 2.0, Standard deviation 0.214877109175697 %",5.4%
same,inhibition,"Thailand/16681/1984, Concentration 99.9 uM, Number of replicates 2.0, Standard deviation 0.2579967069502225 %",18%
CC(=O)N[C@@H](CCCCN)C(=O)Nc1cccc(Cc2cccc3c(CO)cc(C)nc23)c1,inhibition,"Thailand/16681/1984, Concentration 49.95 uM, Number of replicates 2.0, Standard deviation 0.858525740782908 %",-3.5%
same,inhibition,"Thailand/16681/1984, Concentration 99.9 uM, Number of replicates 2.0, Standard deviation 1.064156674332285 %",6.38%
